# Compound activity: PubChem BioAssay, several laboratories
# Most compounds without a hit are left out; they make up all but 4.2% or so of the library.
# esBAF inh: inhibitors of esBAF chromatin remodeling in mouse ES cells. 2% of 350,000 active. Bmi1-luciferase knock-in reporter, 24 h; 100% = twice the neutral-well signal. reporter increase, % at 12.5 µM. AID 602393; in the data active = activation above about 40%; inconclusive = no clear call, values can overlap the other calls;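 note: 0% = median of the plate's neutral control wells and 100% = double that signal; a rise in the Bmi1 reporter signal indicates esBAF inhibition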
# hgDAF-12 ag: hgDAF-12 agonism, primary luciferase screen. HEK293 GAL4-hgDAF12 UAS-luciferase reporter, agonist luminescence; normalized to butyrate control. activation, % at 6.8 µM. 1.8% of 370,000 active. AID 687014;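 active = activation above a cutoff set at the mean of all screened compounds plus 3 SD, cut at about 10% in these data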;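 note: 0% = DMSO wells and 100% = sodium butyrate wells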
# hcDAF-12 act: H. contortus DAF-12 activation, primary screen; HEK293 hcDAF-12 lit1-tk-luc reporter, luminescence; 0% DMSO, 100% Δ7-dafachronic acid; activation, % at 6.8 µM; 1.4% of 370,000 active; AID 652067;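 active = activation above the mean of all tested compounds plus 3 SD, cut at about 5.5% in these data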;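 note: 100% = response to 3 µM Δ7-dafachronic acid high control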
# DAX1 StAR inh: blocks DAX1 repression of SF-1 activated StAR promoter | HEK293T StAR-luciferase reporter, SF-1/DAX-1 repression relief | inhibition, % at 6.8 µM | 1.1% of 370,000 active;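 active = inhibition above the mean over all tested compounds plus 3 SD, cut at about 3.6% in these data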;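 note: 0% = DAX-1 cells with DMSO and 100% = cells lacking DAX-1 with DMSO; higher inhibition means more luminescence from relief of DAX-1 repression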
# Wnt bcat act: activates Wnt/beta-catenin signaling in a reporter cell assay. activation, % at 9.35 µM. activator, plate reader. 1.2% of 300,000 active; in the data active = activation above about 30%, passing the limit was not always enough; inconclusive = no clear call, values can overlap the other calls;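 note: 0% = neutral control wells and 100% = positive control wells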
# ssDAF-12 act: activates DAF-12 receptor from parasite S. stercoralis. HEK293 ssDAF-12/GRIP1 lit1-tk-luc reporter, luminescence; % of 3 µM dafachronic acid response. activation, % at 6.8 µM. 1% of 370,000 active;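 active = activation above the mean over all tested compounds plus 3 SD, cut at about 0.9% in these data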;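 note: 0% = DMSO-only wells and 100% = 3 µM delta7-dafachronic acid wells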
# LXR ag: counter-screen for hcDAF-12 agonists: agonists of human LXR-beta | 3,400 tested, under 10 active | activation, % at 6.8 µM | AID 743027 | shares compounds with hcDAF-12 act | HEK293 Gal4-LXR tk-luc reporter, luminescence, 24 h; normalized: DMSO 0%, positive control 100%;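 active = mean percent activation of the reporter above a cutoff set as the average over tested compounds plus their standard deviation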
# Target sequence (P55055 whole entry, looked up, the tested form may be a part): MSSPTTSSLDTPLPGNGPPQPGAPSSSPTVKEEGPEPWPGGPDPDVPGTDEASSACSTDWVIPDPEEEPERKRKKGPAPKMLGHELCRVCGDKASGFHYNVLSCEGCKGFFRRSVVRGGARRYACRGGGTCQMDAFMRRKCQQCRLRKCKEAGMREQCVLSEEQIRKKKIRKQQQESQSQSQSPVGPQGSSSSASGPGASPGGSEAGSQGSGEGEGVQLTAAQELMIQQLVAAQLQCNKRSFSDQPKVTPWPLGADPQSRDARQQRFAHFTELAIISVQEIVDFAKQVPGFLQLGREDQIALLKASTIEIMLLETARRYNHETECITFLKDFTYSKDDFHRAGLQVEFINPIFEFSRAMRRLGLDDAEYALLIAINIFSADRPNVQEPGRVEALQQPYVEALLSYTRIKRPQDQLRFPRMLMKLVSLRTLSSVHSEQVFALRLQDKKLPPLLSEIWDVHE
# hcDAF12 ag: hcDAF-12 agonism, confirmation assay; shares compounds with hcDAF-12 act; HEK293 hcDAF-12 lit1-tk-luc reporter, luminescence; % of Δ7-dafachronic acid response; activation, % at 6.8 µM; 61% of 3,400 active;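 active = mean activation across triplicate tests above the threshold derived from the earlier primary screen, cut at about 5.5% in these data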;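 note: 0% = DMSO only wells and 100% = 3 µM Δ7-dafachronic acid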
# The depositor's hits bear a star; ? = inconclusive; / = no result shown.
SMILES,esBAF inh,hgDAF-12 ag,hcDAF-12 act,DAX1 StAR inh,Wnt bcat act,ssDAF-12 act,LXR ag,hcDAF12 ag
CC(C)NC(=O)N(C)C[C@@H]1Oc2ccc(N(C)C)cc2C(=O)N([C@H](C)CO)C[C@@H]1C,-0.8,/,/,/,/,/,/,/
CCOC(=O)c1c(O)c2c([nH]c1=O)CCCC2,-1.5,3.1,0.4,0.6,-1.2,-1.0,/,/
O=C(O)Cn1cc(/C=N/Nc2ccc([N+](=O)[O-])cn2)c2ccccc21,5.3,6.8,7.9*,0.3,-1.9,1.4*,-0.1,4.2
CC(=O)Nc1sc(N/N=C\c2cccc(Cl)c2)nc1-c1cccs1,/,5.1,8.4*,1.2,/,-0.5,0.5,7.8*
CC(CSC(=O)c1ccccc1)C(=O)N1c2ccccc2CC1C(=O)O (stereo unspecified),-0.2,5.5,7.5*,0.2,-0.9,0.8,-0.3,5.4
COc1ccc(C2Nc3ccccc3C(=O)N2c2ccc(C)cc2)cc1COc1ccccn1 (stereo unspecified),/,7.5,6.9*,3.6*,/,0.5,0.6,8.7*
Cc1csc(-c2coc3cc(O)cc(C)c3c2=O)n1,60.2*,9.5,12.7*,0.8,22.2,1.6*,0.7,10.7*
CCn1cc(Br)c(C(=O)Nc2sc3c(c2C(N)=O)CCCC3)n1,7.3,/,/,/,/,/,/,/
Cc1ccc2c(c1)sc(=NC(=O)c1cccs1)n2C,/,15.5*,7.9*,2.2,-13.0,1.6*,1.4,23.2*
CCOC(=O)c1sc(=NC(=O)c2cccs2)n(C)c1C,25.2,16.5*,7.8*,3.0,39.4*,2.5*,2.3,22.9*
CCc1ccc(NC(=O)C2CCCCC2C(=O)O)cc1 (stereo unspecified),/,0.2,-1.2,0.2,-8.7,-2.2,/,/
COc1ccccc1/C=N/N(C(C)=O)c1nc(-c2ccc(F)cc2)cs1,/,8.8,7.2*,1.2,/,1.2*,0.6,10.7*
Oc1ccccc1-c1cc(-c2ccccc2)n[nH]1,18.3,19.0*,19.3*,3.7*,53.3*,4.5*,1.8,20.8*
COCC(=O)Nc1ccc2c(c1)[C@@H]1C[C@@H](CC(=O)NCc3ccccc3F)O[C@@H](CO)[C@@H]1O2,1.4,/,/,/,/,/,/,/
O=C(COc1cccc(NC(=O)c2ccccc2)c1)c1ccccc1,/,-1.4,-2.9,-0.5,-7.1,-1.4,/,/
O=C(NN1C(=O)c2ccccc2NC1c1ccccn1)c1ccccc1 (stereo unspecified),-2.0,1.4,2.1,0.7,-1.8,-0.8,/,/
CN1[C@@H]2c3ccc(-c4ccccc4F)c(=O)n3C[C@H]1[C@H](CO)[C@H]2C(=O)NCc1ccccn1,1.8,/,/,/,/,/,/,/
O=C(O)CCC(=O)NNc1ncnc2ccccc12,/,-4.8,-0.1,-1.1,-16.8,-1.0,/,/
CNC[C@@H]1Oc2ccc(NS(=O)(=O)c3cccs3)cc2CC(=O)N([C@H](C)CO)C[C@H]1C,-5.1,/,/,/,/,/,/,/
CC(=O)COc1ccc(-c2csnn2)cc1,/,0.7,0.0,0.6,10.1,-1.3,/,/
CC(C)(C)SCCNC(=O)COc1ccccc1,16.3,1.4,-0.9,0.5,/,-1.3,/,/
COc1ccccc1N1CCN(C(=O)c2cc3c(s2)-c2ccccc2OC3)CC1,7.1,2.8,0.6,-0.1,1.2,-0.9,/,/
CCN(CC)C(=O)N1CCc2ccccc21,/,0.5,6.7*,-0.8,/,-0.4,-0.2,3.4
Oc1ccccc1-c1cc(-c2ccc(F)cc2)n[nH]1,-6.4,21.8*,18.6*,2.6,53.4*,4.3*,2.0,18.9*
CCCCn1nnnc1NCc1ccc(OC)c(OC)c1,-9.7,0.4,8.5*,-0.7,-0.4,-1.7,-0.2,1.2
SMILES,esBAF inh,hgDAF-12 ag,hcDAF-12 act,DAX1 StAR inh,Wnt bcat act,ssDAF-12 act,LXR ag,hcDAF12 ag
CCCNC(=O)C[C@H]1CC[C@H]2[C@@H](COc3ccc(NC(=O)c4ccccc4)cc3C(=O)N2C)O1,0.9,/,/,/,/,/,/,/
COc1ccc(CC(=O)O/N=C(\N)c2ccc(C)cc2)cc1,/,5.3,7.7*,0.2,15.6,1.6*,0.2,8.5*
COc1ccc2[nH]c3c(C)c4ccncc4c(C)c3c2c1,-5.9,-0.4,7.3*,-1.8,-18.0,2.0*,0.3,3.7
N#C/C(=C(/O)c1ccc(F)cc1)c1nc2ccccc2s1,/,11.3*,7.2*,1.4,7.5,0.5,0.2,2.2
O=C(NC(=S)Nc1nc2c(s1)CSc1ccccc1-2)c1ccccc1,-0.9,5.4,7.1*,-0.4,/,0.2,-0.2,7.6*
Cc1ccc(C2C(C(=O)O)c3ccccc3C(=O)N2C)c(C)c1 (stereo unspecified),/,-1.9,0.5,0.7,-2.5,-1.4,/,/
Nc1cccc(CCc2nc3cc4ccccc4cc3[nH]2)c1,/,12.5*,12.1*,-0.3,0.8,0.2,1.4,8.7*
O=C(Oc1ccc2ccc(O)cc2c1)C1CCCCC1,/,8.6,-1.1,0.6,-1.0,-0.9,/,/
O=S(=O)(NCc1c(Cl)cccc1Oc1ccccc1)c1ccccc1,-0.1,-2.8,20.2*,0.2,-0.5,-1.0,-0.3,-0.7
O=C(O)[C@@H]1Cc2c([nH]c3ccccc23)C2CCC(=O)N21 (stereo partly specified),-5.6,-0.3,7.6*,0.0,2.2,1.6*,-0.4,0.2
COc1ccccc1OCCNC(=O)c1cc(F)c(F)cc1Cl,/,3.2,7.8*,0.3,7.9,-0.2,0.0,2.7
C[C@H]1CN([C@@H](C)CO)C(=O)Cc2cc(NS(=O)(=O)c3cccs3)ccc2O[C@@H]1CN(C)C(=O)Nc1ccccc1,2.5,/,/,/,/,/,/,/
Cc1cc(NC(=O)CCl)n(-c2nc3ccccc3s2)n1,/,-0.4,6.8*,0.9,3.1,0.4,0.1,5.1
C[C@@H]1CN([C@@H](C)CO)C(=O)Cc2cc(NC(=O)Cn3cnnn3)ccc2O[C@@H]1CN(C)S(=O)(=O)c1ccc(F)cc1,1.9,/,/,/,/,/,/,/
CN(C)S(=O)(=O)c1ccc(C(=O)NCC(=O)Nc2ccc(F)c(F)c2)cc1,-5.1,-0.6,6.8*,0.1,0.9,-0.8,-0.1,1.0
Cc1ccc2nc(NC(=S)NC(=O)c3cccs3)sc2c1,50.6*,11.2*,7.2*,1.3,/,0.9*,1.2,15.4*
CCCC#Cc1cnc2c(c1)C(=O)N([C@H](C)CO)C[C@@H](C)[C@@H](CN(C)C(=O)NC1CCCC1)O2,3.3,/,/,/,/,/,/,/
